Activity calls are given as the source filed them.
Test system: not listed separately
Assay: splicing luciferase reporter signal modulators, primary screen, spliceosome inhibition project, cell-based, HEK293, splice +/- reporter (AID 1101);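 also: HEK293 cells carrying a splicing-competent luciferase reporter gene; test concentration not given here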
Details: luminescence, 24 h, higher = more signal, called active from +8 up or from −8 down

SMILES | z-score
CCOC(=O)C[C@H]1[C@H](OC(=O)c2cc3ccccc3oc2=O)[C@@H](NC(=O)CC(C)C)c2cc(OCCCO)ccc2N1C(=O)c1ccc2ccccc2n1 | 0.0136 (inactive)
Cc1ccc(NN2C(C(O)c3c(F)cccc3Cl)C=CC3C(=O)N(C4CCCCC4)C(=O)C32)cc1 (centres undefined) | -1.19 (inactive)
O=C1O[C@@H](c2ccccc2)[C@@H](c2ccccc2)N2[C@@H](c3ccc(OCCO)cc3)[C@]3(C(=O)Nc4ccc(C#CC5=CCCCC5)cc43)[C@@H](C(=O)NC[C@H](O)c3ccccc3)[C@H]12 | 0.556 (inactive)
CCCN1C(=O)[C@]2(Cc3ccccc31)N=C(c1ccc(OCCCO)cc1)O[C@@H]2c1ccccc1 | -0.898 (inactive)
C[N+](C)(C)CCCCCCNC(=O)[C@@H]1C[C@@H]2C(=O)N3CCC[C@H]3C(=O)N2[C@@H]1c1ccc(O)cc1 | -0.546 (inactive)
CCOC(=O)C[C@H]1[C@H](OC(=O)c2ccc(C(=O)c3ccccc3)cc2)[C@@H](NC(=O)CC(C)C)c2cc(OCCCO)ccc2N1C(=O)c1ccccc1 | -0.958 (inactive)
CC1CC/C=C\[C@H]2OC34C=CCN(C(C)C)C(=O)[C@H]3N(CCO)C(=O)[C@@H]4C2C(=O)O1 (some centres undefined) | 0.459 (inactive)
[N-]=[N+]=Nc1ccccc1C[C@]1(C(=O)N2CCOCC2)COC(c2ccc(OCCCO)cc2)=N1 | -0.59 (inactive)
CCCCCCc1nc(Cc2cc(OC)c(OC)c(OC)c2)cc2c1[Si](C(C)C)(C(C)C)OC2 | -0.393 (inactive)

Target: Fibroblast growth factor 10 (Homo sapiens) (UniProt O15520)
Assay: FGF10 binders on small-molecule microarrays, primary screen, biochemical, small-molecule microarray, 635 nm fluorescence (AID 1102)
Details: FGF10 binding, fluorescence 635 nm, higher = more signal

Fibroblast growth factor 10 (Homo sapiens), sequence (O15520 whole entry, looked up): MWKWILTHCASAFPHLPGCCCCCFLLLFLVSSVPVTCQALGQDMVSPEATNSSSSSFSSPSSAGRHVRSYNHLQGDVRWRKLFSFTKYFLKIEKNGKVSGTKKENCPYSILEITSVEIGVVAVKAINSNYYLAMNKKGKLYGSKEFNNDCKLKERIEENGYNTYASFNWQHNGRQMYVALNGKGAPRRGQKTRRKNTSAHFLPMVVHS

SMILES | composite z-score
CO[C@H]1O[C@H](CO)[C@@H](OC(=O)Nc2ccc3c(c2)OCO3)[C@H](OC(=O)Nc2ccc3c(c2)OCO3)[C@@H]1OC(=O)Nc1ccc2c(c1)OCO2 | 1.39
CCCC1(C(=O)OC)C=C2C(=C(C)C(=O)C2C)CN1 (centres undefined) | 0.168
CO[C@H]1O[C@H](CO)[C@@H](OC(=O)Nc2ccccc2)[C@H](OC(=O)c2cc3ccccc3[nH]2)[C@H]1OC(=O)c1cc2ccccc2[nH]1 | 1.35
O=C1O[C@H](c2ccccc2)[C@H](c2ccccc2)N2[C@H]1[C@@H](C(=O)O)[C@]1(C(=O)Nc3ccc(C#CCCO)cc31)[C@H]2c1ccccc1OCCO | 0.258
CCCCC[C@H]1OC[C@@]23C=C(Br)[C@@H](CC12)[C@@]1(CO1)C3=O (some centres undefined) | 0.106
CCCCN1CC=CC23O[C@@H]4/C=C\CCC(C)OC(=O)C4[C@H]2C(=O)N(CCCO)[C@@H]3C1=O (some centres undefined) | -1.13
CC[C@@H]1C=C(C(=O)O)[C@H](c2ccc(C#N)cc2)N1S(=O)(=O)c1ccc(C)cc1 | 0.396
O=C1[C@H]2C=C(I)[C@H](C[C@@H]2OCCOCCO)[C@@]12CO2 | 0.954
COCCOC(=O)N1C(=O)[C@@]2(c3cc(C#CC4=CCCCC4)ccc31)[C@H](C(=O)Nc1nc3ccccc3s1)[C@H]1C(=O)O[C@H](c3ccccc3)[C@H](c3ccccc3)N1[C@@H]2c1ccc(O)cc1 | 0.669
COc1ccc([C@H]2OC[C@@H]3C[C@H](Cc4ccccc4)C(=O)N32)cc1 | 0.439
NC(=O)NCC#Cc1ccc2c(c1)[C@]1(C(=O)N2)[C@H](c2ccccc2OCCO)N2[C@H](c3ccccc3)[C@H](c3ccccc3)OC(=O)[C@H]2[C@@H]1C(=O)O | -0.0931
CC1CC/C=C\[C@H]2OC34C=CCN(c5ccc(Cl)cc5)C(=O)[C@H]3N(C(C)CO)C(=O)[C@]4(C)C2C(=O)O1 (some centres undefined) | -0.39
CCOC(=O)C1=C[C@@H](C(C)C)N(S(=O)(=O)c2ccc(C)cc2)[C@H]1c1ccc(C(F)(F)F)cc1 | 0.896
OCCCC1=CC(c2ccc(CN3CCCC3)cc2)N(Cc2cc3c(cc2Br)OCO3)CC1 (centres undefined) | 0.477
CCCCCCCCCC(O)C1C=CC2C(=O)N(c3ccccc3)C(=O)C2N1Nc1cc(OC)c(OC)c(OC)c1 (centres undefined) | -0.4
COCCCNC(=O)[C@@]1(CCC(=O)OC(C)(C)C)N=C(c2ccc(OCCCO)cc2)O[C@H]1c1ccccc1N=[N+]=[N-] | 1.23
COc1cc(OC)c(C(O)C2C=CC3C(=O)N(Cc4ccccc4)C(=O)C3N2n2cnnc2)cc1Br (centres undefined) | 1.05
C[N+](C)(C)CCCC[C@@H]1NC(=O)[C@@H]2C[C@H](C(=O)NCCCCCCN)[C@H](c3cccc(OCCO)c3)N2C1=O | 0.766

SMILES | composite z-score
O=C1C2C=CC(C(O)C3CC=CCC3)N(Nc3ccccc3)C2C(=O)N1c1ccccc1 (centres undefined) | 0.154
C=CCNC(=O)[C@H]1[C@@H]2C(=O)O[C@@H](c3ccccc3)[C@@H](c3ccccc3)N2[C@@H](c2ccccc2OCCO)[C@]12C(=O)N(C(=O)OCCOC)c1ccc(C#CC3(O)CCCCCC3)cc12 | 1.13
COCCOC(=O)N1C(=O)[C@@]2(c3cc(C#CC4=CCCCC4)ccc31)[C@H](c1ccccc1OCCO)N1[C@H](c3ccccc3)[C@H](c3ccccc3)OC(=O)[C@H]1[C@@H]2C(=O)NC[C@H](O)c1ccccc1 | 1.19
CCCC[C@@H](O)C1=C(COc2ccccc2)C[C@H]2C(=O)N(Cc3ccccc3)C(=O)[C@H]2[C@H]1CO | 0.574
O=C1OCCC/C=C\[C@H]2OC34C=CCN(c5ccc6ccccc6c5)C(=O)[C@H]3N(CCO)C(=O)[C@@H]4C12 (some centres undefined) | -0.654
COC(=O)c1c(CC[C@@H](CO)NC(=O)N[C@@H](C)Cn2cc(-c3ccccn3)nn2)oc(C(C)=O)c1C(=O)OC | 0.563
CC(C)C[C@@H]1NC(=O)[C@@H]2C[C@H](C(=O)NCCCCCCN)[C@H](c3cccc(OCCO)c3)N2C1=O | 1.13
[N-]=[N+]=Nc1ccccc1C[C@@]1(C(=O)N2CCOCC2)N=C(c2ccc(OCCCO)cc2)O[C@@H]1c1ccccc1 | 1.36
CCOC(=O)C[C@H]1[C@H](OC(=O)c2cc3ccccc3oc2=O)[C@@H](NC(=O)CC(C)C)c2cc(OCCCO)ccc2N1C(=O)c1ccc2ccccc2n1 | 1.32
Cc1ccc(NN2C(C(O)c3c(F)cccc3Cl)C=CC3C(=O)N(C4CCCCC4)C(=O)C32)cc1 (centres undefined) | 0.425
O=C1O[C@@H](c2ccccc2)[C@@H](c2ccccc2)N2[C@@H](c3ccc(OCCO)cc3)[C@]3(C(=O)Nc4ccc(C#CC5=CCCCC5)cc43)[C@@H](C(=O)NC[C@H](O)c3ccccc3)[C@H]12 | 1.4
CCCN1C(=O)[C@]2(Cc3ccccc31)N=C(c1ccc(OCCCO)cc1)O[C@@H]2c1ccccc1 | 0.592
C[N+](C)(C)CCCCCCNC(=O)[C@@H]1C[C@@H]2C(=O)N3CCC[C@H]3C(=O)N2[C@@H]1c1ccc(O)cc1 | 1.37
CCOC(=O)C[C@H]1[C@H](OC(=O)c2ccc(C(=O)c3ccccc3)cc2)[C@@H](NC(=O)CC(C)C)c2cc(OCCCO)ccc2N1C(=O)c1ccccc1 | 0.515
CC1CC/C=C\[C@H]2OC34C=CCN(C(C)C)C(=O)[C@H]3N(CCO)C(=O)[C@@H]4C2C(=O)O1 (some centres undefined) | -0.309
[N-]=[N+]=Nc1ccccc1C[C@]1(C(=O)N2CCOCC2)COC(c2ccc(OCCCO)cc2)=N1 | 0.613
CCCCCCc1nc(Cc2cc(OC)c(OC)c(OC)c2)cc2c1[Si](C(C)C)(C(C)C)OC2 | 0.124
